We go through two compounds from PubChem BioAssay AID1159580 (chemical genetic matrix, 2015).

Out of some 5,500 compounds screened, about 2,000 (36%) were called active. Another 18% or so got no clear call; they are omitted. The list shows a part of the results. Values without a mark were called inactive. Rule as the data show it: active = normalized growth mostly below about 0.91 (no sharp cut-off); inconclusive = no clear call, values can overlap the other calls; inactive = mostly above about 0.92.

A short description of the test: chemical genetic growth profiling, strain panel (AID 1159580).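 Also: tested at 20 µM; growth read once vehicle control cultures reached saturation at 30 °C; 1 = growth at the plate median or of vehicle wells; lower values mean less growth of the strain.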 The settings on record: S. cerevisiae deletion strains, growth OD.
Where [1] appears, read: locus YAL040C, strain CLN3, stronger effect = lower value.
[2] abbreviates: locus YER002W, strain NOP16, stronger effect = lower value.
The mark [3] stands for this setting: locus YNL175C, strain NOP13, stronger effect = lower value.
Where [4] appears, read: locus YNL197C, strain WHI3, stronger effect = lower value.
The mark [5] stands for this setting: locus YNL224C, strain SQS1, stronger effect = lower value.
[6] abbreviates: locus YOR083W, strain WHI5 (second series), stronger effect = lower value.

As to `C[N+](C)(C)CC(=O)O`, the normalized growth runs as follows: under setting [1], 0.989; (locus YDR150W, strain NUM1, stronger effect = lower value) 0.995; (locus YDR363W, strain ESC2, stronger effect = lower value) 1.02; under setting [2], 1; (locus YGR078C, strain PAC10, stronger effect = lower value) 0.998; (locus YJR075W, strain HOC1, stronger effect = lower value) 1.01. The normalized growth reads like this: (locus YMR307W, strain GAS1, stronger effect = lower value) 1.02; under setting [3], 1.01; under setting [4], 1; under setting [5], 1.01; (locus YNL322C, strain KRE1, stronger effect = lower value) 1; under setting [6], 1.01.
Turning to `CC(=O)SCC[N+](C)(C)C`, the normalized growth is, setting by setting: under setting [1], 1.12 [resistant] (active); under setting [2], 1.04; under setting [3], 1.02; under setting [4], 1.02; under setting [5], 0.972; under setting [6], 0.982. Moreover, the normalized growth (locus YPL055C, strain LGE1, stronger effect = lower value) is 1.01.
